Test results as given in ChEMBL document CHEMBL3433997, “St. Jude Leishmania screening dataset” (2016).

target: Glucose transporter (Leishmania mexicana) (UniProt O61059); assay: ST_JUDE_LEISH: Cytotoxicity at 2uM final concentration against transgenic Leishmania Mexicana promastigotes LmGT2 that are glucose transport deficient and complemented with the L. Mexicana glucose transporter 2. Activity is measured by DNA content using SYBR green in vitro; type: functional

| Structure (SMILES) | inhibition [%] |
| --- | --- |
| N=c1n(CCN2CCCCC2)c2ccccc2n1CC(=O)c1cccc([N+](=O)[O-])c1 | 0.59 |
| O=C(Nc1ccc(C(=O)OCC2CCCCC2)cc1)N[C@@H](Cc1ccc(O)cc1)C(=O)NC1CCN(Cc2ccc(O)cc2)C1 (some centres undefined) | 3.42 |
| N#Cc1cccc(NC(=O)Nc2ccc3c(c2)CN(Cc2c[nH]c4ncccc24)C3)c1 | 3.37 |
| COC(=O)CNC(c1ccccc1)c1cc(Br)ccc1NC(=O)c1ccccc1Br (centres undefined) | 5.19 |
| Cc1c(S(=O)(=O)Nc2ccc3nccc(N4CCN[C@H](C)C4)c3c2)sc2ccc(Cl)cc12 | -2.96 |
| c1ccc2c(NCCCCCCCCCNc3ccnc4ccccc34)ccnc2c1 | 8.19 |
| Cc1cc(N2CCOCC2)nc(Nc2ccc(NC(=O)c3cccc4ccccc34)cc2)n1 | 5.87 |
| CCCNC(=O)C1Cc2c([nH]c3ccc(Br)cc23)C2(CCN(CCc3ccccc3)CC2)N1 (centres undefined) | 1.33 |
| CN(C)CCCN1CCN(Cc2ccc(-c3ccc(-c4nc5ccccc5[nH]4)s3)cc2)CC1 | 12.1 |
| CC(CCc1ccc(OCc2ccccc2)cc1)NCC(O)c1ccccc1 (centres undefined) | -0.69 |
| CCN(CC)CCn1c(=N)n(CC(O)c2ccc(Cl)c(Cl)c2)c2ccccc21 (centres undefined) | 12.9 |
| CN1CCCN(Cc2ccc(-c3ccc(NC(=O)c4ccc(Cl)cc4)cc3)cc2)CC1 | 50.7 |
| NC(=O)c1cccc(Nc2nccc(Nc3ccc(Oc4c(Cl)cccc4Cl)c(Cl)c3)n2)c1 | 2.92 |
| CCc1c(CCNC/C=C/C=C/CNCCc2ccc(OC)c(OC)c2CC)ccc(OC)c1OC | 1.71 |
| Fc1ccc2[nH]c(-c3ccc(-c4cccc(CN5CCCCC5)c4)cc3)nc2c1 | 1.72 |
| Cc1cccc2nc(-c3cccc(-c4cccc(C(=O)NCc5nccn5C)c4)c3)[nH]c12 | 10.2 |
| Oc1ccc(-c2cc(COc3ccccc3C(F)(F)F)c(C3=CCNCC3)cc2COc2ccccc2C(F)(F)F)cc1 | -0.12 |
| COc1ccc2nccc([C@@H](O)CN3CCC(NCc4cnc5c(c4)NC(=O)CS5)C(F)C3)c2c1 (some centres undefined) | 0.86 |
| COc1ccc(CC2(c3ccc(F)cc3)N=C(N)N(CCCc3ccccc3)C2=O)cc1 (centres undefined) | 4.39 |
| FC(F)(F)c1cc(C(F)(F)F)c2cc(CNCCCNc3nc4ccccc4[nH]3)[nH]c2c1 | -1.92 |

| Structure (SMILES) | inhibition [%] |
| --- | --- |
| Cc1cc(=NN=CC=Cc2ccccc2)c2cc(F)ccc2[nH]1 | 0.04 |
| Cc1cccc2nc(-c3cccc(-c4cccc(NC(=O)c5ccoc5)c4)c3)[nH]c12 | 0.26 |
| CN(C)c1ccc(CN2CCCC(CNC(=O)c3ccc(-c4cccc(C(F)(F)F)c4)s3)C2)cc1 (centres undefined) | -0.14 |
| Cc1cc(NCCc2ccccc2)nc(N/C(=N/CC(=O)OC(C)(C)C)Nc2ccc(C(F)(F)F)cc2)n1 | 2.34 |
| CC(C)NCc1cccc(-c2ccc(NC(=O)c3cccc(C#N)c3)cc2)c1 | 2.32 |
| COc1ccc2nc(C)cc(Nc3ccc(N4CCN(C)CC4)cc3)c2c1 | 0.99 |
| O=[N+]([O-])c1ccc(Nc2nc(N/N=C/c3cc(Cl)cc(Cl)c3O)nc(Nc3ccccc3)n2)cc1 | 2.65 |
| CCOc1c(C)cc(C(F)(F)F)cc1CNCCCNc1cc(=O)c2ccccc2[nH]1 | 5.79 |
| COc1cc2c(cc1OC)CN(c1cc(N)c3cc(OC)c(OC)cc3n1)CC2 | -1.39 |
| CN(Cc1ccc(C#N)cc1)C1CCN(c2cc(NC(=O)c3cccc(F)c3)ccn2)CC1 | 0.96 |
| COc1ccc(NC(=O)Nc2cccc(-c3cccc(-c4nc5ccccc5[nH]4)c3)c2)cc1 | -1.98 |
| O=C(/C=C/c1ccc(Cl)cc1)NCCCCCN1CCCC(C(=O)Nc2cccc(Cl)c2)C1 (centres undefined) | 3.91 |
| CNCCNCc1cccc(-c2ccc(-c3nc4cc(C(F)(F)F)ccc4[nH]3)cc2)c1 | 2.03 |
| COc1ccc(-c2cc(-c3ccc(S(C)(=O)=O)cc3)cnc2N)cn1 | 3.66 |
| Cc1[nH]c(C)c(-c2ccc(Oc3ccc(F)cc3)cc2)c(=O)c1Br | 2.46 |
| Cc1cc(=NN=Cc2cccc(Cl)c2)c2cc(F)ccc2[nH]1 | 4.84 |
| N=c1cc(C=Cc2ccc(O)cc2)[nH]c2ccccc12 | 3.12 |
| COc1ccc(-c2nonc2NC(=O)c2cccc(C)c2)cc1OC | 10.1 |
| COc1ccc(Cl)c(CC2c3cc(O)c(Cl)cc3CCN2C)c1 (centres undefined) | -1.58 |
